In PubChem BioAssay one finds fluorescence slope change data, which are given here for one compound.

Results filed as inconclusive are left out. Activity calls are given as the source filed them. Cut-off read from the data, not from the text of the source: active = fluorescence slope change above about 50%; inconclusive = mostly about 31% to 49%; inactive = weaker than that.

This experiment concerns the target ATP-dependent translocase ABCB1 (Homo sapiens) (UniProt P08183). As to the kind of experiment: P-glycoprotein substrate transport blockade – cell-based (AID 377). As to conditions: MDR1-expressing cells, fluorescent substrate accumulation slope; stronger effect = higher value; concentration not given here.

Sequence of ATP-dependent translocase ABCB1 (Homo sapiens) (P08183 whole entry, looked up): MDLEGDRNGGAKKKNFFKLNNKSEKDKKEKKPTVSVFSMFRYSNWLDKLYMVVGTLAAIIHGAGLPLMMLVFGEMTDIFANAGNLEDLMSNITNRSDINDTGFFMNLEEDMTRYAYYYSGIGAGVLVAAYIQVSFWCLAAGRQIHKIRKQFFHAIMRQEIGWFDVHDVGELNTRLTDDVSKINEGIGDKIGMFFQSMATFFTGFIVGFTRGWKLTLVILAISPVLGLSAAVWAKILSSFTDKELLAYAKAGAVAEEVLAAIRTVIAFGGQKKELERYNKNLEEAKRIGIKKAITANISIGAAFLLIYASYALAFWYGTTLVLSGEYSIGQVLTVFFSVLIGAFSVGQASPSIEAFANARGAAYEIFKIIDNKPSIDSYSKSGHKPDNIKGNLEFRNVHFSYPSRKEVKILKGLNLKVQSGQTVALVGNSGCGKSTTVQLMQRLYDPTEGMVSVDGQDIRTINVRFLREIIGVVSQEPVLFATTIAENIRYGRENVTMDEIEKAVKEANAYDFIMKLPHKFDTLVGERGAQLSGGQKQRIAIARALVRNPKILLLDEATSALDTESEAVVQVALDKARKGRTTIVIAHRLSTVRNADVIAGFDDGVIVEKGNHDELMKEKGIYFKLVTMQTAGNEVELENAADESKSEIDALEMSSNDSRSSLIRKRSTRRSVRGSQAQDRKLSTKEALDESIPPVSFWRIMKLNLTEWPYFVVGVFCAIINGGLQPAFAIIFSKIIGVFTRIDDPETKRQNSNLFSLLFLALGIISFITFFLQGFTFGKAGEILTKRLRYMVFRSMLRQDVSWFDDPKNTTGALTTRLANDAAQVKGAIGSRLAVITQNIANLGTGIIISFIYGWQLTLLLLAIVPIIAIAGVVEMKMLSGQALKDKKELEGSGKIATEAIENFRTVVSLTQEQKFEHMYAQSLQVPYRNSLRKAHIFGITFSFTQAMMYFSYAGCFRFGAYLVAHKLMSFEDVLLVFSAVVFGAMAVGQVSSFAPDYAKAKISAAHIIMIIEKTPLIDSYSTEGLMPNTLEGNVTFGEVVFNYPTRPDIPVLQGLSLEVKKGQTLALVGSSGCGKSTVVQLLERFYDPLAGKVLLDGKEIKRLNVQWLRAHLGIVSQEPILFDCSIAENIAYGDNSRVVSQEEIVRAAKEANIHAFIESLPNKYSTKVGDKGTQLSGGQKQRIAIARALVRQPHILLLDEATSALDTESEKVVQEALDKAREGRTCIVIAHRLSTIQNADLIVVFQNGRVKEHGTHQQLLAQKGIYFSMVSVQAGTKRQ

Regarding `CO[C@H]1/C=C/O[C@@]2(C)Oc3c(C)c(O)c4c(O)c(c(/C=N/N5CCN(C)CC5)c(O)c4c3C2=O)NC(=O)/C(C)=C\C=C\[C@H](C)[C@H](O)[C@@H](C)[C@@H](O)[C@@H](C)[C@H](OC(C)=O)[C@@H]1C`, the fluorescence slope change is 69.2% (active).
